Compound activity as filed in PubChem BioAssay.
LASV entry inh = Lassa virus entry inhibition; Lassa virus pseudotype entry inhibition, cell reporter; Potency, µM (titrated, usually from 37.9 µM), inactives show at the highest dose activity change, negative = inhibition, usual class: inhibitors; 1.2% of 300,000 active; AID 540256; calls by dose curve; tested in HEK293 cells; further: potency means the concentration at half of the fitted maximal effect; nearly all actives have a fitted effect of over 50% in size
Giardia FBPA inh = inhibitors of Giardia lamblia fructose-1,6-bisphosphate aldolase; A8B2U2; purified Giardia FBPA; Potency, µM (top dose mostly 59.6 µM), for inactives: top-dose activity, negative = inhibition, most hits filed as inhibitors; 0.71% of 290,000 active; AID 2451; further: potency means the concentration at half of the fitted maximal effect; nearly all actives have a fitted effect of over 55% in size
Target sequence (A8B2U2 whole entry, looked up): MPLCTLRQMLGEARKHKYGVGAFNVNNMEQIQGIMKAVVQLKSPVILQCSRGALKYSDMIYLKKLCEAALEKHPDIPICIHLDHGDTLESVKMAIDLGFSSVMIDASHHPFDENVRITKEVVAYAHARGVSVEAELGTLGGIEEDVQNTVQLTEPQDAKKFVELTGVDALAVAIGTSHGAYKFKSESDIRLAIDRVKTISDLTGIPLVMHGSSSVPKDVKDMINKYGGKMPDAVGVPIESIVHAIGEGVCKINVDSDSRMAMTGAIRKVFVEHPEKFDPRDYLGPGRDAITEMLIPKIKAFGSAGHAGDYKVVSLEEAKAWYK
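40 nM FBPA preincubated 10 min at RT with compound (up to 57.5 uM final), then substrate plus GAPDH/TPI/NAD/arsenate coupling and diaphorase/resazurin added. Fluorescence read after 20 min at RT, 525/598 nm.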
Marburg entry inh = blocks Marburg virus binding to or entry into cells | Potency, µM (doses to about 37.8 µM), for the others: at the highest dose activity change, negative = inhibition, hits mostly inhibitors | 1.8% of 300,000 active | Marburg virus pseudotyped entry inhibition, cell reporter; calls by dose curve; tested in HEK293 cells; further: potency means the concentration at half of the fitted maximal effect
HCMV antiviral = blocks human cytomegalovirus replication; HFF cells, HCMV-luciferase reporter, 72 h; stronger effect = lower value; activity change, negative = inhibition, % at 57.5 µM; 4.5% of 410,000 active; in the data active means activity change below about -60%; inconclusive means no clear call, values can overlap the other calls; inactive means above about -39%
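Human foreskin fibroblasts infected with luciferase-reporter HCMV at MOI 1 PFU/cell, compounds at two doses. Luciferase measured 72 h post infection; normalized to buffer-only basal and Salinomycin (10uM) controls.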
HCV inh = HCV inhibition | Huh7.5.1 HCVcc-Cre infection, luciferase reporter, 44 h | Potency, µM (series often up to 41.8 µM), for the others: top-dose activity change, negative = inhibition, hits mostly inhibitors | 3.4% of 340,000 active | AID 651820; further: potency means the concentration at half of the fitted maximal effect
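Luciferase read-out (15 sec integration) after a 15 min room-temperature substrate step quantifies HCVcc-Cre infection. Cells, 1,000 per well, had compound added 4 h post-plating, then virus at ~0.5 moi, and were cultured 44 h.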
FMDV antiviral = blocks foot and mouth disease virus | 1.2% of 410,000 active | Potency, µM (series often up to 57.9 µM), inactives show at the highest dose activity change, negative = inhibition, most hits filed as inhibitors | FMDV antiviral cell-based qHTS; calls by dose curve; tested in HEK293T cells; further: read-out not given here; potency means the concentration at half of the fitted maximal effect; nearly all actives have a fitted effect of over 45% in size
Starred values were filed as active, the others as inactive; [ ] = dose if it differs, or a comment. Hits are enriched below; roughly 8.3% of the tested compounds scored in any of these assays. Unless noted, the call rests on the fitted dose curve; in most records, active means well fitted curve in the direction sought with a large enough effect; inconclusive means small, poorly fitted or top-dose-only effect, or another doubt; inactive means no such curve, though single readings can be large; an effect the other way counts as inactive or inconclusive. On the % scale 0 is the no-effect control and ±100 the full control effect.

How did Cc1cc(C)c(C)c(S(=O)(=O)Nc2ccc3cn[nH]c3c2)c1C do in these assays?
HCMV antiviral: -84*; HCV inh: 13µM*; FMDV antiviral: -10%

How did CCOc1ccc(-c2nc(N)ncc2Oc2ccc(OC)cc2)c(O)c1 do in these assays?
LASV entry inh: -24%; Giardia FBPA inh: -12%; Marburg entry inh: -28%; HCMV antiviral: -20; HCV inh: 14µM*; FMDV antiviral: -14%

What do the screens show for `CC(C)=CC(=O)Nc1cccc(S(=O)(=O)NC2=NCCCCC2)c1`?
HCMV antiviral: 4; HCV inh: -1%; FMDV antiviral: 10%

How did COc1cc(OC)c(C2=Nc3ccc(Br)cc3C(c3ccccc3)N2CC(=O)NN)cc1OC (centres undefined) do in these assays?
Giardia FBPA inh: -4%; HCMV antiviral: -68*; HCV inh: -6%; FMDV antiviral: -11%

What do the screens show for `CCN(C)C(=O)C1=COC2=NC(=O)N(Cc3ccccc3C(F)(F)F)CCN12`?
HCMV antiviral: -2

Results for Cc1ccccc1Cn1c2ccccc2c2cnn(CC(=O)NC(C)CCc3ccccc3)c(=O)c21 (centres undefined) ?
LASV entry inh: inconclusive; Marburg entry inh: 6%[46.1 µM]; HCMV antiviral: -75*; FMDV antiviral: -20%

What do the screens show for `Cc1oc(-c2ccc(Cl)cc2)nc1CS(=O)CC(=O)NCCCN1CCCC(C)C1` (centres undefined)?
LASV entry inh: -24%[46.1 µM]; Marburg entry inh: inconclusive; HCMV antiviral: 0; HCV inh: inconclusive; FMDV antiviral: 2%

Results for Cc1cccc(NC(=O)c2ccc([N+](=O)[O-])s2)n1 ?
Giardia FBPA inh: -19%; HCMV antiviral: -78*; HCV inh: 16%; FMDV antiviral: 24%

Results for C[C@H](N)c1cccc(Cl)c1Cl ?
Marburg entry inh: 9%

What do the screens show for `CSc1ccccc1NC(=O)c1cc(-c2cccnc2)nc2ccc(Br)cc12`?
LASV entry inh: inconclusive; Giardia FBPA inh: -7%; Marburg entry inh: inconclusive; HCMV antiviral: -73*; HCV inh: 11µM*; FMDV antiviral: -18%

What do the screens show for `O=C(CCN1C(=O)/C(=C\c2ccccc2)SC1=S)N1CCCCC1`?
LASV entry inh: 0%; Giardia FBPA inh: 6%; Marburg entry inh: 3%[46.1 µM]; HCMV antiviral: -68*; HCV inh: 6%; FMDV antiviral: 10%

Results for COc1ccc(CN2CCN(CCCc3ccccc3)C(CCO)C2)c(OC)c1 (centres undefined) ?
Giardia FBPA inh: 2%; HCMV antiviral: 34; HCV inh: -28%; FMDV antiviral: -21%

What do the screens show for `COc1ccccc1OCC(=O)Nc1sc2c(c1C(=O)NCC1CCCO1)CCC2` (centres undefined)?
LASV entry inh: -7%; Giardia FBPA inh: -12%; Marburg entry inh: inconclusive; HCMV antiviral: inconclusive; HCV inh: 0.89µM*

Results for O=C(Nc1nc(-c2cccs2)cs1)c1ccco1 ?
LASV entry inh: -5%; Giardia FBPA inh: -10%; Marburg entry inh: inconclusive; HCMV antiviral: 23; HCV inh: inconclusive; FMDV antiviral: 44%

Results for COc1cccc(/C=N/NC(=O)c2ccc3nc[nH]c3c2)c1O ?
Giardia FBPA inh: 18%; HCMV antiviral: 0; HCV inh: 12%; FMDV antiviral: 9%

Results for O=C(Nc1cc(Oc2ccc(Cl)cc2)cc([N+](=O)[O-])c1)c1ccco1 ?
LASV entry inh: -6%; Giardia FBPA inh: 2%; Marburg entry inh: inconclusive; HCMV antiviral: -3; HCV inh: 10µM*; FMDV antiviral: -8%

What do the screens show for `COc1cc(Cn2c(=O)sc3ccccc32)ccc1OC(C)C`?
LASV entry inh: 3%[46.1 µM]; Marburg entry inh: 0%[46.1 µM]; HCMV antiviral: 13; FMDV antiviral: -20%

How did O=C(NCCc1nc2ccccc2[nH]1)c1ccc(F)cc1 do in these assays?
LASV entry inh: -9%; Giardia FBPA inh: -5%; Marburg entry inh: inconclusive; HCMV antiviral: inconclusive; HCV inh: inconclusive; FMDV antiviral: 7%

How did Cc1ccc(N2C(=O)c3cccc4c(N)ccc(c34)C2=O)c2cccnc12 do in these assays?
Giardia FBPA inh: 1%; HCMV antiviral: active; HCV inh: 14%; FMDV antiviral: -17%

Results for COc1ccc2cc3cc(C(=O)Nc4ccc5c(c4)OCCO5)oc3nc2c1 ?
LASV entry inh: inconclusive; Giardia FBPA inh: -1%; Marburg entry inh: inconclusive; HCMV antiviral: -19; HCV inh: 11µM*; FMDV antiviral: -26%

Results for Cc1ccccc1C(=O)NNC(=O)c1ccc(Br)cc1 ?
Giardia FBPA inh: -3%; HCMV antiviral: 11; HCV inh: inconclusive; FMDV antiviral: -18%

What do the screens show for `CCN(CC)c1ccc(C(=O)N/N=C/c2ccccc2OC(F)F)cc1`?
Giardia FBPA inh: 6%; HCMV antiviral: -36; HCV inh: 11µM*; FMDV antiviral: 26%

How did CC(C)c1noc(-c2ccccc2OCC(=O)Nc2cccc([N+](=O)[O-])c2)n1 do in these assays?
LASV entry inh: 1%[46.1 µM]; Marburg entry inh: inconclusive; HCMV antiviral: 9; FMDV antiviral: -10%

What do the screens show for `CCN(c1cccc(C)c1)S(=O)(=O)c1nnc(NC(=O)C2CCCCC2)s1`?
LASV entry inh: -3%[46.1 µM]; HCMV antiviral: 1; FMDV antiviral: -11%

Results for Cc1oc2cc3oc(=O)c(CC(=O)N4CCCCC4)c(C)c3cc2c1C ?
LASV entry inh: -2%[46.1 µM]; Marburg entry inh: 4%[46.1 µM]; HCMV antiviral: -71*; FMDV antiviral: 23%

How did CNc1sc(C(=O)c2ccccc2F)c(N)c1-c1nc2ccccc2s1 do in these assays?
LASV entry inh: -1%; Giardia FBPA inh: -9%; Marburg entry inh: -27%; HCMV antiviral: 33; HCV inh: 13µM*; FMDV antiviral: 11%

How did CCOC(=O)c1ccc(NC(=O)C(CC)Sc2nc3ccncc3[nH]2)cc1 (centres undefined) do in these assays?
LASV entry inh: 29%[46.1 µM]; Marburg entry inh: 2%[46.1 µM]; HCMV antiviral: -2; FMDV antiviral: 2%

How did CCOC(=O)c1c(NC(=O)CCS(=O)(=O)c2ccccc2)sc2c1CCN(C(C)C)C2 do in these assays?
LASV entry inh: 15%; Giardia FBPA inh: -8%; Marburg entry inh: 11%; HCMV antiviral: -3; HCV inh: -8%; FMDV antiviral: -13%

How did CNC(=O)C1CC(=O)N(CCc2ccc(C)cc2)C1 (centres undefined) do in these assays?
LASV entry inh: 5%[46.1 µM]; Giardia FBPA inh: 7%; Marburg entry inh: inconclusive; HCMV antiviral: -69*; HCV inh: 15%; FMDV antiviral: 14%
